Columns and labels:
[1] = system: Botulinum neurotoxin type F light chain protease (Clostridium botulinum); assay: Botulinum neurotoxin type F light chain protease inhibition, multiplex microsphere flow cytometry, validation set (AID 588459); conditions: multiplex microsphere protease substrate cleavage assay, at 10 µM, stronger effect = higher value
[2] = biological target: Botulinum neurotoxin type A (Clostridium botulinum) (UniProt P0DPI0); assay: BoNT/A light chain protease inhibitors, biochemical, multiplex microsphere flow cytometry, validation set (AID 588460); conditions: at 10 µM, stronger effect = higher value
Chain of Botulinum neurotoxin type A (Clostridium botulinum) (P0DPI0 whole entry, looked up): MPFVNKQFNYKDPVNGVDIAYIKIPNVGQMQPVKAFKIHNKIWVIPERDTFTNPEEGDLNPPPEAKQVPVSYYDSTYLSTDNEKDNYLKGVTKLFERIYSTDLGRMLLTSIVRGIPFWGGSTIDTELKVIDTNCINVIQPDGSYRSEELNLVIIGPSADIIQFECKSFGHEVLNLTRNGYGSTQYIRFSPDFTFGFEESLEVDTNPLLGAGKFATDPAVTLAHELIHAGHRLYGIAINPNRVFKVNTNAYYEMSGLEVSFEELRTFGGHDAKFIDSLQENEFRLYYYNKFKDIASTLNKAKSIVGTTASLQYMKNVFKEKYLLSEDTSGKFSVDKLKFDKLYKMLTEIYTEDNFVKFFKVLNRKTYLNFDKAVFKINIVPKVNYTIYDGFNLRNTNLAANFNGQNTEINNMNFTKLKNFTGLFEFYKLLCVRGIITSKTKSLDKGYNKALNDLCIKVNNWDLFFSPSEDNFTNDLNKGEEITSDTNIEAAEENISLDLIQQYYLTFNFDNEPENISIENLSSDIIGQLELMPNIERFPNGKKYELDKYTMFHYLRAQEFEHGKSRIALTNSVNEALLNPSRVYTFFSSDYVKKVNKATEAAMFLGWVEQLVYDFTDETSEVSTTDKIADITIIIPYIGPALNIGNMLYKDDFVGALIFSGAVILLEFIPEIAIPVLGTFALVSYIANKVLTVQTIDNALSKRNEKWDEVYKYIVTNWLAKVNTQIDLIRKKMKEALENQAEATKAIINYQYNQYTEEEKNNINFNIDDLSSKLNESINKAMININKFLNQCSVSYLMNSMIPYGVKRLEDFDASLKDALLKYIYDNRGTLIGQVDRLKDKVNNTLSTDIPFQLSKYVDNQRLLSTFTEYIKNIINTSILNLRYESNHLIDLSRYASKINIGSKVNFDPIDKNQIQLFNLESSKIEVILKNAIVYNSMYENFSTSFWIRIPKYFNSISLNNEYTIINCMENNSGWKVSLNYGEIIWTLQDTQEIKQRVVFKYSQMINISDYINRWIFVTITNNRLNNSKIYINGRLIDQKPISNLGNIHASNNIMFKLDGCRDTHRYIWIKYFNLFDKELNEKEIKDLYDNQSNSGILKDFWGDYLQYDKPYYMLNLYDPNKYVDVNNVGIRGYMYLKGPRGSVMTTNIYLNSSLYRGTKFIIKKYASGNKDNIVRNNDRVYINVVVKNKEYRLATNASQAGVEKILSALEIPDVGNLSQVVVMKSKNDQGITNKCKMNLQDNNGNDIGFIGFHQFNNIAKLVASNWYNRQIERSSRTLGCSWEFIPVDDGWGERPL

[3] = biological target: Lethal factor (Bacillus anthracis) (UniProt P15917); assay: Lethal factor protease inhibitors, Bacillus anthracis, multiplex microsphere cleavage assay, validation set (AID 588461); conditions: flow cytometry, at 10 µM, stronger effect = higher value
Chain of Lethal factor (Bacillus anthracis) (P15917 whole entry, looked up): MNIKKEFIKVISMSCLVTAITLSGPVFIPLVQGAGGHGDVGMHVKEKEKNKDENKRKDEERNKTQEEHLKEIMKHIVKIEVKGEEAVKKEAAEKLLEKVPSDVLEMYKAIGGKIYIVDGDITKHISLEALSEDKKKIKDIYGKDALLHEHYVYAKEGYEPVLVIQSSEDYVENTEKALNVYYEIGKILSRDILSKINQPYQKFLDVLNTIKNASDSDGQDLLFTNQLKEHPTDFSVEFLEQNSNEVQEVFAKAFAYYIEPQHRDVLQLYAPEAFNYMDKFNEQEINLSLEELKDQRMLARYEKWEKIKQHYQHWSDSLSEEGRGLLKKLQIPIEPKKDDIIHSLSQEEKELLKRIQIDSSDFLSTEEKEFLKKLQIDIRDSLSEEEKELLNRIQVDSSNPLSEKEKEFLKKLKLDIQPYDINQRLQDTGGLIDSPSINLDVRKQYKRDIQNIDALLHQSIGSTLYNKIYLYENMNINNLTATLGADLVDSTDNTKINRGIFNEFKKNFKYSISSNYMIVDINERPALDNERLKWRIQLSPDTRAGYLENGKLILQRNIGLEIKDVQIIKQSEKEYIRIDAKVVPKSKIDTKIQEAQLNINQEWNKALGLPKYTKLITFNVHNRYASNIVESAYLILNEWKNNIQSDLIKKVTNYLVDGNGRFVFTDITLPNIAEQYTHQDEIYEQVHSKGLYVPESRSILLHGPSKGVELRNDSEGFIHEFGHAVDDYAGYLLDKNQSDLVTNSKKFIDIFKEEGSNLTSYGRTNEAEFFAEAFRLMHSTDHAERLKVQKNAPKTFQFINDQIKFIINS

Measured: inhibition

Oc1ccc(Oc2ncc(Cl)cc2Cl)cc1
inactive: [1] 1.4% | [2] -0.7% | [3] -2.9%

COC1CCN(C(=O)c2ccc(OC3CCN(Cc4ccccn4)CC3)cc2)CC1
inactive: [1] 2.5% | [2] 2.3% | [3] 0.5%

COc1ccc(/C=C\c2cc(OC)c(OC)cc2CC[N+](C)(C)C)cc1OC
inactive: [1] 2% | [2] -1.4% | [3] 3.5%

COc1ccccc1NC(=O)N1CCc2[nH]c3ccc(Cl)cc3c2C1
inactive: [1] 6.8% | [2] 0.4% | [3] -0.7%

CCOC(=O)c1c(O)c2c([nH]c1=O)CCCC2
inactive: [1] 2.3% | [2] -1.4% | [3] -3.9%

O=C(NCc1ccc(N2CCCC2=O)cc1)c1cccc(Cl)c1
inactive: [1] -4.5% | [2] -2.2% | [3] 1%

C/C(CCc1oc2ccc(Cl)cc2c1-c1ccc(C)o1)=N\O
inactive: [1] 1.6% | [2] -0.7% | [3] -3.2%

CC(=O)N/C(=C/c1ccc2c(c1)OCO2)C(=O)NCCO
inactive: [1] 3.7% | [2] 0.6% | [3] 1%

CC(C)CCOCC(=O)Nc1cccc(C(=O)O)c1
inactive: [1] 2.9% | [2] 0% | [3] -0.3%

CCSC(SCC)[C@H](O)[C@@H](O)[C@H](O)[C@H](O)CO
inactive: [1] 3.3% | [2] -0.7% | [3] -1.5%

O[C@H]1COC2C1OC[C@@H]2O (stereo partly drawn)
inactive: [1] -2.3% | [2] -0.4% | [3] 0%

C[C@]12CCC(=O)C=C1[C@H](O)C[C@@H]1[C@@H]2[C@@H](O)C[C@@]2(C)[C@H]1CC[C@]2(O)C(=O)CO
inactive: [1] -0.1% | [2] -0.3% | [3] 4.2%

CCCCC[C@H](O)/C=C/[C@@H]1[C@@H](C/C=C\CCCC(=O)O)[C@@H](O)C[C@H]1O
inactive: [1] -2.4% | [2] -1.9% | [3] -1.1%

O=c1cc(Cn2ccnc2)c2cc3c(cc2o1)CCC3
inactive: [1] 1.9% | [2] -1.1% | [3] -3.2%

COc1ccc2c(c1OC)C(=O)N1C2SC[C@H]1C(=O)NC1CC(C)(C)NC(C)(C)C1 (stereo partly drawn)
inactive: [1] 3.2% | [2] -0.5% | [3] -2.4%

C#C[C@]1(O)CC[C@H]2[C@@H]3CCc4cc(OC5CCCC5)ccc4[C@H]3CC[C@@]21C
inactive: [1] -0.9% | [2] 0.8% | [3] 0.5%

COc1ccc(-c2[nH]ncc2CN(C)C(C)c2ccon2)c(OC)c1 (stereo not drawn)
inactive: [1] 1.9% | [2] 1.4% | [3] 0%

COc1ccc(OC)c(NC2=C(Cl)C(=O)N(Cc3ccccc3)C2=O)c1
inactive: [1] 0% | [2] -2.2% | [3] -12.4%

O=c1ccc2ccccc2o1
inactive: [1] -3% | [2] -1.4% | [3] -1.4%

N#C/C(=C/c1ccccc1)C(=O)NCc1ccccc1
inactive: [1] 5.2% | [2] 0.1% | [3] -7.6%

COc1ccc(C2NC(=O)c3ccccc3N2)cc1OC (stereo not drawn)
inactive: [1] -2.5% | [2] -0.1% | [3] -2.9%

COc1c2occc2c(OC)c2c(=O)cc(C)oc12
inactive: [1] -0.3% | [2] -1.1% | [3] 4.5%

c1cc2c(cc1C1CCCCC1)c1c3n2CCN=C3CCC1
inactive: [1] 0.7% | [2] -0.3% | [3] -11.8%

CC(C)N1C(=O)/C(=C\c2nc3ccccc3c(=O)[nH]2)c2ccccc21
inactive: [1] -0.2% | [2] -0.6% | [3] -0.1%

O=C(COc1cc(O)c2c(=O)c3ccccc3oc2c1)OCc1ccccc1
inactive: [1] 1.4% | [2] 0.2% | [3] 1.6%

Oc1ccc(Cl)cc1Cc1cc(Cl)ccc1O
inactive: [1] 10% | [2] 4.5% | [3] 7.7%
